From publication PMC7819943, “Rice protein-binding microarrays: a tool to detect cis-acting elements near promoter regions in rice”
Over roughly 39,000 sequences, “fluorescence intensity (a.u.)” has its median near 4,300; the highest 2% begin near 39,000. This is one part of a sample in which the highest values are shown more often than they occur.

These sequences were tested against T1, OsSMF1 (Oryza sativa, UniProt Q6ZLB0 1-436) (assay: protein-binding microarray (RPBM); PBS, 2% BSA, 51.3 ng/ul salmon testes DNA, 50 uM zinc acetate, 200 nM TF, 25 C, 1 h; high values mean tight binding). Conditions: protein: recombinant; tags: N-terminal polyhistidine and DsRed monomer fusion (pET32a); chain copies: 2; label: CyDye5-dUTP incorporated in the synthesized complementary strand; 3' TTTTT single-stranded linker to array surface; dsDNA, one strand shown.
T1 sequence: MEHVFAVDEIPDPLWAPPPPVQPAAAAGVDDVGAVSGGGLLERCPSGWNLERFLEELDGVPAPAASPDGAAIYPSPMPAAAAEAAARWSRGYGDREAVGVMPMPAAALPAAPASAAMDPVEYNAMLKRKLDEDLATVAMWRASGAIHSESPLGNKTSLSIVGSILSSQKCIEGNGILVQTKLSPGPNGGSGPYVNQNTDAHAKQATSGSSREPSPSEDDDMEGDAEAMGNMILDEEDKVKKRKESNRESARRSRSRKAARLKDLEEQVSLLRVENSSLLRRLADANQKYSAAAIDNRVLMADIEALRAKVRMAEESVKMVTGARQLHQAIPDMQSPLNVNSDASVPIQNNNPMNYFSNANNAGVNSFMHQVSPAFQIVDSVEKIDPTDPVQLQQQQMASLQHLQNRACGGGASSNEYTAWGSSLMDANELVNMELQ
Method in brief: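 Binding signal is reported as fluorescence intensity per feature (arbitrary units) from an Axon 4000B scanner. Incubation used 200 nM of each Ni–NTA-purified, N-terminally polyhistidine- and DsRed-fused transcription factor from E. coli BL21-CodonPlus on a double-stranded custom Agilent array for 1 h at 25 °C, with 50 µM zinc acetate in the buffer, followed by washing.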

Question: Which binding signal does the source give for “GCAGCATAGTTAGCTTTATATCTGTTTTACGTCATCACCACGGAGTCACCTAGTGCAG” here?
Answer: The binding signal was 6330 fluorescence intensity (a.u.).

Question: Which binding signal does the source give for “TTCCAGTCCACCGTGGCGGTGGCGCGTCAGCTTTCCAGCCCGGAGTCACCTAGTGCAG” here?
Answer: The binding signal was 12000 fluorescence intensity (a.u.).

Question: With “ATGTCTTAAGCAAGTTTTGACATCCTCATTACAGTGCGGCCGGAGTCACCTAGTGCAG” as the sequence, how does the binding signal read?
Answer: The binding signal was 3390 fluorescence intensity (a.u.).

Question: “TAGAATTGTCAAGTCAATGCCACGTGGGACAAAGACCTAGCGGAGTCACCTAGTGCAG” was tested. Which binding signal did it give?
Answer: Its binding signal is 17900 fluorescence intensity (a.u.).

Question: For “ACGGGCTCGTCGAGCTGCTCTGGTGCAATGGCCACGTCATCGGAGTCACCTAGTGCAG”, which binding signal is on record?
Answer: The binding signal was 28400 fluorescence intensity (a.u.).

Question: How did the binding signal turn out when “TAAGCTCCAAAGCCAGCTATAGCATGAGCTCCAAAATATACGGAGTCACCTAGTGCAG” was run?
Answer: Its binding signal is 45700 fluorescence intensity (a.u.).

Question: Which binding signal does the source give for “GTGTGCTGTGTGTGGTCTGAGATGATGTGTACTGCTGCTACGGAGTCACCTAGTGCAG” here?
Answer: The binding signal was 3950 fluorescence intensity (a.u.).

Question: For “TCTGTTAGTGTCATACTGTCATCGACATATAATATTCCCTCGGAGTCACCTAGTGCAG”, which binding signal is on record?
Answer: The binding signal was 42500 fluorescence intensity (a.u.).

Question: Which binding signal does the source give for “GTTTTCGCTTGTACTTCACAGGCTGATCACGGTCAGTACTCGGAGTCACCTAGTGCAG” here?
Answer: Its binding signal is 48700 fluorescence intensity (a.u.).

Question: For “ACACGCCACGCCGCCACCTCCACTTCGTTAACCCTTCTCCCGGAGTCACCTAGTGCAG”, which binding signal is on record?
Answer: The binding signal was 5410 fluorescence intensity (a.u.).

Question: With “TGTTTGGACATATGCATGGAGCATTAAATGTGGATGAAAACGGAGTCACCTAGTGCAG” as the sequence, how does the binding signal read?
Answer: The binding signal was 4350 fluorescence intensity (a.u.).

Question: How did the binding signal turn out when “TCTTTCGTCGCAATGCCACGCCATCATCGATCCCTTTCCTCGGAGTCACCTAGTGCAG” was run?
Answer: The binding signal was 14800 fluorescence intensity (a.u.).

Question: “TTAAATGCACCCCTACTCAACCCCTCAATCGACGTGTTGGCGGAGTCACCTAGTGCAG” was tested. Which binding signal did it give?
Answer: The binding signal was 4180 fluorescence intensity (a.u.).

Question: “AGTATTTTAAATCATATACAAGTACGTCACATCATCACTCCGGAGTCACCTAGTGCAG” was tested. Which binding signal did it give?
Answer: Its binding signal is 3720 fluorescence intensity (a.u.).

Question: For “TGACACCGTCGCCACCTCGCCACCCATCCATTTCCATTGCCGGAGTCACCTAGTGCAG”, which binding signal is on record?
Answer: The binding signal was 3650 fluorescence intensity (a.u.).

Question: How did the binding signal turn out when “TGCACGCTGCGGCGTACGTCGCGTGCGCACACGGGAATTTCGGAGTCACCTAGTGCAG” was run?
Answer: Its binding signal is 3190 fluorescence intensity (a.u.).

Question: How did the binding signal turn out when “TCTACTCCTAAATCCACATCATCTTTAGCAAAAGCAACAACGGAGTCACCTAGTGCAG” was run?
Answer: Its binding signal is 4670 fluorescence intensity (a.u.).

Question: “TTGTCGCAGGTTGCTGACTGTTCCTCGAGGGAGTTCTCGGCGGAGTCACCTAGTGCAG” was tested. Which binding signal did it give?
Answer: Its binding signal is 6980 fluorescence intensity (a.u.).

Question: With “GCCTCTCCTTGCTTGCGTGCTCACTGTCGCTGACTGCTCTCGGAGTCACCTAGTGCAG” as the sequence, how does the binding signal read?
Answer: Its binding signal is 4650 fluorescence intensity (a.u.).

Question: With “TGTGGTGGCTGAGTCATCGTGGGATCCACGTGGGCCCCACCGGAGTCACCTAGTGCAG” as the sequence, how does the binding signal read?
Answer: The binding signal was 24700 fluorescence intensity (a.u.).

Question: “GCCGTGGGAATGGCTGAGGATTAGTGCGCCACGTCAGCAACGGAGTCACCTAGTGCAG” was tested. Which binding signal did it give?
Answer: Its binding signal is 37300 fluorescence intensity (a.u.).

Question: With “TCGTGGGAATGGCTGAGGATTAGGGCGCCACGTCATCGTTCGGAGTCACCTAGTGCAG” as the sequence, how does the binding signal read?
Answer: Its binding signal is 45600 fluorescence intensity (a.u.).

Question: How did the binding signal turn out when “TTTCTCCACGTCAGCGAAACCACCTATATATATACTGCCACGGAGTCACCTAGTGCAG” was run?
Answer: Its binding signal is 14300 fluorescence intensity (a.u.).

Question: Which binding signal does the source give for “CTCCACACAGACACACATCCCACCCCACCCACATACACACCGGAGTCACCTAGTGCAG” here?
Answer: The binding signal was 3610 fluorescence intensity (a.u.).

Question: How did the binding signal turn out when “GCCGCCGCTGTCGCCATCCACGCTCCGAGCGCCACTGCCACGGAGTCACCTAGTGCAG” was run?
Answer: The binding signal was 3490 fluorescence intensity (a.u.).

Question: How did the binding signal turn out when “AACTCTCCAGTCTCCACCCACCTCACTCCACAGTCCACACCGGAGTCACCTAGTGCAG” was run?
Answer: Its binding signal is 3150 fluorescence intensity (a.u.).

Question: For “CCCTGCTCTGCCACGCCCGCCACCGTCTGCCGGCCTCTACCGGAGTCACCTAGTGCAG”, which binding signal is on record?
Answer: The binding signal was 4730 fluorescence intensity (a.u.).

Question: Which binding signal does the source give for “CTCCGTTGTGCTCTGTCTCTCTACCGCCACCATCCACTGCCGGAGTCACCTAGTGCAG” here?
Answer: The binding signal was 39200 fluorescence intensity (a.u.).

Question: “AGACACAGCACACCCACTCACTCTGCTCACTCTCCCATACCGGAGTCACCTAGTGCAG” was tested. Which binding signal did it give?
Answer: The binding signal was 39100 fluorescence intensity (a.u.).

Question: With “CTATGCCTTGTCAACATTCAACCCCTCCAATAGACTTTGTCGGAGTCACCTAGTGCAG” as the sequence, how does the binding signal read?
Answer: The binding signal was 3210 fluorescence intensity (a.u.).

Question: How did the binding signal turn out when “CTCTTGACCAGCCGAGCGCACCGTCATCAGGCTACATCTCCGGAGTCACCTAGTGCAG” was run?
Answer: Its binding signal is 5290 fluorescence intensity (a.u.).

Question: Which binding signal does the source give for “TCCAGTTTCGCGTAGCTGCGTGACAGTTCAATTGAACTCTCGGAGTCACCTAGTGCAG” here?
Answer: The binding signal was 3200 fluorescence intensity (a.u.).

Question: Which binding signal does the source give for “CCCTCTCCACATTCTCTTCCACCTGTGTTCCCCTTTTCTTCGGAGTCACCTAGTGCAG” here?
Answer: Its binding signal is 3320 fluorescence intensity (a.u.).

Question: For “CTCTTTTCCCCATCTCACATACTGTGCCTTGCCTCCATAACGGAGTCACCTAGTGCAG”, which binding signal is on record?
Answer: The binding signal was 65200 fluorescence intensity (a.u.).

Question: How did the binding signal turn out when “TCCTCCCATCTCTCTCTCTTTTGCCCACACTCTTTTCACACGGAGTCACCTAGTGCAG” was run?
Answer: The binding signal was 5660 fluorescence intensity (a.u.).

Question: “TTCTATAGAAGCTTTCTCTCTTAAAACTCTACCAAAATTTCGGAGTCACCTAGTGCAG” was tested. Which binding signal did it give?
Answer: The binding signal was 24000 fluorescence intensity (a.u.).

Question: With “CAGCCGGGCCCACGTGTCAGTGAGTGCGTGACGCGTCAGCCGGAGTCACCTAGTGCAG” as the sequence, how does the binding signal read?
Answer: The binding signal was 15200 fluorescence intensity (a.u.).

Question: “AATAAATAGGCCTGACGTGAGGCCCACTCGCCACGTCAGCCGGAGTCACCTAGTGCAG” was tested. Which binding signal did it give?
Answer: The binding signal was 44900 fluorescence intensity (a.u.).

Question: Which binding signal does the source give for “TCGTCGCCCACTGCCACCGCTGACGTCACCGCACTCTCGCCGGAGTCACCTAGTGCAG” here?
Answer: Its binding signal is 30500 fluorescence intensity (a.u.).

Question: Which binding signal does the source give for “AATTACCACCCTAACTCAATTAGAAGCGGTTTTCAGCCTACGGAGTCACCTAGTGCAG” here?
Answer: The binding signal was 52400 fluorescence intensity (a.u.).

Question: Which binding signal does the source give for “TCTTTTGGTGGTTTCAGAAGCGGTTTTATCCTACGTGACACGGAGTCACCTAGTGCAG” here?
Answer: The binding signal was 4530 fluorescence intensity (a.u.).

Question: Which binding signal does the source give for “TTTTGACCCGGTTTTAGCCTACGTGACGGCTAAGTCAGCGCGGAGTCACCTAGTGCAG” here?
Answer: The binding signal was 4480 fluorescence intensity (a.u.).

Question: How did the binding signal turn out when “CAAGGAAGAATATGCCACCTCCACGGAGGCCGGCGGCGGCCGGAGTCACCTAGTGCAG” was run?
Answer: Its binding signal is 3710 fluorescence intensity (a.u.).

Question: For “GGGGAAGGAGAAGAGGAAGGAGAGGGGAGGAGGAGGAGGGCGGAGTCACCTAGTGCAG”, which binding signal is on record?
Answer: Its binding signal is 3770 fluorescence intensity (a.u.).

Question: For “GAGAAGAAGGCCACCTCACCACTAAAGGAGGAGGAGGAGGCGGAGTCACCTAGTGCAG”, which binding signal is on record?
Answer: Its binding signal is 43500 fluorescence intensity (a.u.).

Question: How did the binding signal turn out when “CCTTTCCGATTACGTGTTGGACCTTGACCCTAGGCCATATCGGAGTCACCTAGTGCAG” was run?
Answer: The binding signal was 49700 fluorescence intensity (a.u.).

Question: “TCAGCGAATTGGTACGTACCCTTGTACGTGTTGACGCCATCGGAGTCACCTAGTGCAG” was tested. Which binding signal did it give?
Answer: The binding signal was 3650 fluorescence intensity (a.u.).

Question: How did the binding signal turn out when “TACGTGTGTTGATTTCCGTGACATATGCATAAATTTCTTTCGGAGTCACCTAGTGCAG” was run?
Answer: Its binding signal is 3530 fluorescence intensity (a.u.).

Question: For “CCGTCGACTCTGTGCCACGTCCTGTTGCTCGTCGGATTCCCGGAGTCACCTAGTGCAG”, which binding signal is on record?
Answer: Its binding signal is 14000 fluorescence intensity (a.u.).

Question: With “TTGCTGCAGTTCTCGTATGCTTCCTAGTACTATCTGCGTTCGGAGTCACCTAGTGCAG” as the sequence, how does the binding signal read?
Answer: Its binding signal is 3230 fluorescence intensity (a.u.).

Question: For “CTAGTTCGCCTTCCACGTACGCACTTGGCGTCGTATCTGCCGGAGTCACCTAGTGCAG”, which binding signal is on record?
Answer: The binding signal was 6440 fluorescence intensity (a.u.).

Question: How did the binding signal turn out when “TGCAGTATCTGCCGTTCGTATCGCTGCGTTGAATCTTCCACGGAGTCACCTAGTGCAG” was run?
Answer: Its binding signal is 47100 fluorescence intensity (a.u.).

Question: “GATCATGAGCTCCACGGCGGCCAACGTGGCGGCGCCGACGCGGAGTCACCTAGTGCAG” was tested. Which binding signal did it give?
Answer: Its binding signal is 8640 fluorescence intensity (a.u.).

Question: Which binding signal does the source give for “TCAGCTCAGCAAATTAGGATGTTTCATTAGTTAGAACAAACGGAGTCACCTAGTGCAG” here?
Answer: Its binding signal is 51600 fluorescence intensity (a.u.).

Question: For “TAACACAACTATTTACTCAGCTCACGTGTTTCATTAACAACGGAGTCACCTAGTGCAG”, which binding signal is on record?
Answer: Its binding signal is 3340 fluorescence intensity (a.u.).

Question: For “TTTCGCAATTATATTGATGCAGAAATCAGCAGCTCACAATCGGAGTCACCTAGTGCAG”, which binding signal is on record?
Answer: The binding signal was 20700 fluorescence intensity (a.u.).
